# Measured values: PubChem BioAssay (NCI)
# This is part of a sample that, as a whole, favours compounds with a hit. Of some 83,000 tested, about 20% had one in any assay.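 Cells were grown in 96-well plates and exposed to the test compound at a single concentration for 48 hours; results are reported as percent growth, with values below 10 considered active.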 Values without a mark were called inactive. Active and inactive are the calls of the source.
# What was measured:
# Experiment in all cases: NCI-60 one-dose screen, 48 h (100 = growth as untreated, 0 = no growth, -100 = all killed)
# Settings in all cases: 10 µM unless noted
# SR leukemia = test system: SR leukemia
# RPMI-8226 leukemia = test system: RPMI-8226 leukemia
# OVCAR-8 ovarian = test system: OVCAR-8 ovarian
# OVCAR-5 ovarian = test system: OVCAR-5 ovarian
# OVCAR-4 ovarian = test system: OVCAR-4 ovarian
# SK-OV-3 ovarian = test system: SK-OV-3 ovarian
# IGROV1 ovarian = test system: IGROV1 ovarian
# OVCAR-3 ovarian = test system: OVCAR-3 ovarian
# HS 578T breast = test system: HS 578T breast
# NCI/ADR-RES ovarian = test system: NCI/ADR-RES ovarian
SMILES,growth (SR leukemia),growth (RPMI-8226 leukemia),growth (OVCAR-8 ovarian),growth (OVCAR-5 ovarian),growth (OVCAR-4 ovarian),growth (SK-OV-3 ovarian),growth (IGROV1 ovarian),growth (OVCAR-3 ovarian),growth (HS 578T breast),growth (NCI/ADR-RES ovarian)
CCCCCCCCCC(=O)Oc1ccc(/C(=C(/C)c2ccccc2)c2ccc(OCCN3CCCC3)cc2)cc1,-25.7% (active),-21.8% (active),54.5%,54.4%,32.6%,33.9%,44.6%,42.9%,11.9%,–
COc1ccc(C(=O)c2sc3nc4c(cc3c2N)CCCC4)cc1OC,-7.02% (active),10.4%,43.1%,86.9%,60.7%,71.6%,35.9%,20.6%,74%,–
Nc1c(C(=O)Nc2cccc3c2OCCO3)sc2nc3c(cc12)CN(Cc1ccccc1)CC3,35.5%,77.5%,87.7%,95.3%,74.5%,89.2%,60.7%,26.7%,66%,53%
CCOC(=O)/C=C/C(=O)[C@H](CC(C)C)NC(=O)[C@H](Cc1ccccc1)NC(=O)OCc1ccccc1,-8.81% (active),-19.9% (active),72.8%,90.8%,91.9%,102%,75.6%,30%,93.4%,–
COC(=O)[C@@H]1CC[C@]2(C)[C@H](CC[C@@H]3O[C@@]32C)[C@@]1(C)CC(=O)c1ccoc1,86.6%,91.2%,102%,109%,127%,103%,105%,105%,88.2%,103%
COc1cccc(-n2cc(-c3nc(Nc4cc(C)[nH]n4)c4ccccc4n3)nn2)c1,27.8%,48.4%,38.3%,56.5%,17.2%,10.8%,18%,59.4%,46.4%,–
CN1CCCCC1CCN1c2ccccc2Sc2ccc(Cl)cc21 (centres undefined),-22.5% (active),56.5%,63%,91.8%,57.1%,59.1%,45.5%,81.6%,72.5%,–
Clc1nc(Cl)c2c3c(sc2n1)CCCC3,-36.4% (active),1.89% (active),39.8%,96.5%,44.1%,107%,38.4%,-35.9% (active),76.2%,–
CC1=CC(=O)CC(C)(C)[C@@]1(O)/C=C/[C@@H](C)O,111%,109%,90.1%,103%,106%,113%,107%,108%,105%,95.6%
O=C1Nc2c(ccc(Cl)c2Cl)/C1=C/c1cc(Br)c(O)c(Br)c1,39.3%,14.8%,51.4%,87.1%,64.9%,63%,47%,27.3%,43.5%,32.4%
CC1=C(NCCN2CCCC2)C(=O)c2c(OCc3cccc(Cl)c3)cccc2C1=O,14.1%,60.9%,79.7%,79.9%,73.1%,95.2%,71.8%,85%,72.4%,78.7%
COc1ccc2nc3cc(Cl)ccc3c(N3CCN(c4nccc(Nc5ccccc5)n4)CC3)c2c1,26.9%,45.2%,67.8%,99.5%,50.8%,96.2%,78.8%,50.7%,88.1%,69.9%
COc1cc(OC)c(/C=C/S(=O)(=O)Cc2ccc(OC)c(N)n2)c(OC)c1,0.349% (active),33.1%,11%,50.5%,42.1%,5.23% (active),26.4%,-27.7% (active),43.8%,10.2%
COc1cc(C#N)cc(OC)c1OCCN(CCOc1c(OC)cc(C#N)cc1OC)S(=O)(=O)c1ccc(C)cc1,106%,90.6%,54.1%,108%,107%,119%,77.3%,118%,99%,95.9%
